Assay results taken from ChEMBL document CHEMBL3988442, “University of Dundee, Small-Polar-MMV Screening Library” (2021).
About 13,000 (27%) of roughly 48,000 compounds showed an effect of 50% or more. The list shows a part of the results.

Each compound was assayed on Wolbachia pipientis (assay: Anti-Wolbachia Cell-Based Screen). Conditions: 5 µM.
Format: functional
Parameters: scale not given: in the data most compounds retested in dose-response had high values
For O=C(O)C1(Cc2cc(-c3cccc(F)c3)no2)CCOCC1, the “Percent Effect” value was -9.48%.
In the case of Cc1nccn1C1CCCN(C(=O)c2ccc(N(C)C)nc2)C1 (centres undefined), the “Percent Effect” value is reported as -2.779%.
With CSC(C)C(=O)NCc1ccc(-n2cncn2)nc1 (centres undefined) the “Percent Effect” value was -9.599%.
CS(=O)(=O)N1C[C@@H]2CC[C@H](C1)N(C(=O)Cn1ccc3ccccc31)C2 was tested, and the “Percent Effect” value was -4.366%.
With CCCn1[nH]cc/c1=N\C(=O)CN1CCCC1Cn1nc(C)nc1C (centres undefined) the “Percent Effect” value was -1.859%.
With COc1c(CNC(c2nccn2C)C(C)C)c(C)nn1C (centres undefined) the “Percent Effect” value was -4.434%.
In the case of O=C(CN1CCCCCC1)NCc1cccnc1Oc1ccccc1, the “Percent Effect” value is reported as -1.634%.
With CCN(CC)CCn1ccnc1-c1cccc(O)c1 the “Percent Effect” value was 9.33%.
In the case of CN1CCN(Cc2cnc3n2CCN(C(=O)c2ccnnc2)C3)CC1, the “Percent Effect” value is reported as -11.55%.
CN(C)Cc1cc(CC2(NCc3ccccc3Cl)COC2)no1 was tested, and the “Percent Effect” value was -4.538%.
With CC(=O)N1CCC(N[C@@H]2CC[C@@H]2NS(=O)(=O)c2cccnc2)CC1 the “Percent Effect” value was -3.734%.
For Cc1noc(C)c1C(=O)N1Cc2ncn(C)c2C(COCC2CC2)C1.O=C(O)C(F)(F)F (centres undefined), the “Percent Effect” value was 110.4%.
For Cc1cc(C)c(N(CC(O)CNCc2ccco2)S(C)(=O)=O)c(C)c1.O=C(O)c1ccccc1 (centres undefined), the “Percent Effect” value was 101.1%.
COc1ccc2cc(C3CN(C(=O)CCNC(C)=O)CCO3)ccc2c1 (centres undefined) was tested, and the “Percent Effect” value was -5.377%.
In the case of Cc1nn(C)c(C)c1NC(=O)CN1CCc2c(nc(C3CC3)n2C)C1, the “Percent Effect” value is reported as -19.95%.
CN(c1ncc(C(=O)Nc2ccccc2)c(N)n1)C1CCCCC1 was tested, and the “Percent Effect” value was -11.44%.
Cc1cc(C(=O)NC2CCCN(c3ccccc3)C2=O)on1 (centres undefined) was tested, and the “Percent Effect” value was -7.232%.
With O=C(NCc1ccc2[nH]c(=O)[nH]c2c1)c1ccc(CN2CCCC2)o1 the “Percent Effect” value was -9.598%.
For Cc1noc(C)c1CN(C)C(=O)NC(C)Cc1ccco1 (centres undefined), the “Percent Effect” value was 8.322%.
CC(c1cccnc1)N1CCN(CCO)CC1 (centres undefined) was tested, and the “Percent Effect” value was 9.024%.
O=C(c1cnc(-c2ncccn2)s1)N1CCCC1Cn1cccn1 (centres undefined) was tested, and the “Percent Effect” value was 93.22%.
With O=C(c1ccc2cc[nH]c2c1)N1CCCN(Cc2cscn2)CC1 the “Percent Effect” value was 102.9%.
In the case of Cc1cnc(CNC(=O)NC2CCCN(c3ccccc3F)C2)s1 (centres undefined), the “Percent Effect” value is reported as -4.354%.
In the case of CN(C)CCOCC1CN(Cc2ccc(F)cc2)Cc2nnn(C)c21.O=C(O)C(F)(F)F.O=C(O)C(F)(F)F (centres undefined), the “Percent Effect” value is reported as 94.54%.
With Cn1ccc(C(=O)Nc2nc(-c3ccc4c(c3)CCO4)cs2)cc1=O the “Percent Effect” value was -8.772%.
In the case of CC[C@@]1(O)CCN(C(=O)CN(C)Cc2ccc(F)cc2)C[C@H]1O, the “Percent Effect” value is reported as -15.44%.
For Cc1cc(C(=O)N2CCCN(Cc3cnn(C(C)C)c3)CC2)no1, the “Percent Effect” value was 2.122%.
With CC(C)c1n[nH]c(C2CN(Cc3ncc[nH]3)CCO2)n1 (centres undefined) the “Percent Effect” value was -3.355%.
In the case of CN(CCc1ccccc1)c1cnn(CC(=O)N2CCOCC2)c(=O)c1, the “Percent Effect” value is reported as 17.19%.
O=C(O)c1csc(S(=O)(=O)Nc2cccc(OCC(F)(F)F)c2)c1 was tested, and the “Percent Effect” value was 12.1%.
For CN(C)c1ccc(CN2CCC(C(O)Cc3ccccc3)CC2)cn1 (centres undefined), the “Percent Effect” value was 1.983%.
For CCOC1CCN(C(=O)c2c(Cl)c3ccccc3n2C)CC1, the “Percent Effect” value was 4.018%.
CCN(CC1CCOC1)C(=O)c1cc(F)ccc1N1CCN(C)CC1 (centres undefined) was tested, and the “Percent Effect” value was 87.35%.
With CSCC[C@@H](CO)Nc1ccc(-c2nc(-c3ccccc3F)no2)cn1 the “Percent Effect” value was -8.084%.
In the case of Cn1ncc2c(N3CCN4CCCCC4C3)nc(C3CCCC3)nc21 (centres undefined), the “Percent Effect” value is reported as 111.9%.
In the case of Cc1cc(NC(=O)CN(c2ccccc2)C(C)C)on1, the “Percent Effect” value is reported as -6.846%.
O=C(c1ccco1)N1CC[C@@H]2[C@H]1CCC(=O)N2c1ccccc1 was tested, and the “Percent Effect” value was 9.276%.
For COc1cc(CCC(=O)NCC2CCCN2C)ccc1OCC(F)(F)F (centres undefined), the “Percent Effect” value was -0.8695%.
In the case of CCc1cnc(CNC(=O)N2CCCC(c3ncc[nH]3)C2)s1 (centres undefined), the “Percent Effect” value is reported as -16.47%.
Cn1nc2c(cc1=O)CN(Cc1nc(C(C)(C)C)no1)CC2 was tested, and the “Percent Effect” value was 5.069%.
With Oc1cccc(CN2CCN(c3nccc(CCC(F)(F)F)n3)CC2)c1 the “Percent Effect” value was 0.5395%.
O=C(O)C(F)(F)F.O=C(c1cccc(Cl)c1)N1CC[C@H]2[C@H]1CCN2CC1CC1 was tested, and the “Percent Effect” value was -19.81%.
In the case of CN1CCN(Cc2noc(-c3cc(-c4ccccc4F)n[nH]3)n2)CC1, the “Percent Effect” value is reported as -9.744%.
For O=C(O)C(F)(F)F.O=C1CC(c2ccncc2)C2(CCN(C(=O)c3cccc(F)c3)CC2)N1 (centres undefined), the “Percent Effect” value was 8.556%.
In the case of CC(C)c1nccn1CCCNC(=O)c1ccc(-c2ccncc2)nc1, the “Percent Effect” value is reported as 3.275%.
CCNc1cc2c(nn1)CCN(C(=O)c1cccc3c1OCO3)C2 was tested, and the “Percent Effect” value was 107.3%.
In the case of CCSc1ncc(CN2C[C@H]3CC[C@@H]2CN(C2CCOCC2)C3)cn1, the “Percent Effect” value is reported as 15.93%.
For CC(C)CN1CCc2[nH]cnc2C12CCN(C(=O)c1cc[nH]n1)CC2, the “Percent Effect” value was -17.95%.
With Cc1cc(NC(=O)c2ccc(C)c(F)c2)[nH]n1 the “Percent Effect” value was 2.098%.
With COCCNS(=O)(=O)c1ccc(Cl)c(C(=O)N(C)Cc2sccc2C)c1 the “Percent Effect” value was 1.059%.
For Cc1ncsc1-c1nc(CC2CCN(C)CC2)nn1Cc1ccccc1, the “Percent Effect” value was -11.92%.
COc1ccnc(N2CCCN(C(=O)Cc3ccc(C)s3)CC2)n1 was tested, and the “Percent Effect” value was 128.9%.
With CCN(CC(=O)Nc1c(C)nn(C)c1C)CC(O)c1ccc(C)cc1 (centres undefined) the “Percent Effect” value was 2.184%.
For CCN(CC)c1ccc(CNC(=O)C2(C)CCOCC2)cc1F, the “Percent Effect” value was 25.87%.
In the case of CC(=O)Nn1c(C)cc(CN2CCC(c3ccncc3)CC2)c1C, the “Percent Effect” value is reported as -4.141%.
For COc1cc2[nH]c(=O)c(CN3CCCC3C)cc2c(OC)c1OC (centres undefined), the “Percent Effect” value was -17.42%.
In the case of CN1CCN(C(=O)[C@H]2CC[C@@H]3[C@@H](CCN3Cc3ccsc3)O2)CC1.O=C(O)C(F)(F)F.O=C(O)C(F)(F)F, the “Percent Effect” value is reported as -13.28%.
For COc1ccccc1CN1CC[C@]2(C[C@H](OC)CO2)C1.O=C(O)C(F)(F)F, the “Percent Effect” value was 9.484%.
For CCCS(=O)(=O)N1CCC2(CC1)CCn1c(-c3cnn(C)c3)cnc12.O=C(O)C(F)(F)F, the “Percent Effect” value was -1.785%.
With CC1CCN(C(=O)C2(Cc3cc(C4CCOC4)no3)CCNCC2)CC1.Cl (centres undefined) the “Percent Effect” value was 189.1%.
For CN1CCN(C(=O)c2cnn(-c3ccccc3Cl)c2)CC1, the “Percent Effect” value was 84.01%.
For COC(=O)c1ccc(N2CCC(N(C)c3ccccc3)CC2)nn1, the “Percent Effect” value was -3.944%.
In the case of Cc1cc(NC(=O)C(C)Nc2cccc(COCc3ccco3)c2)no1 (centres undefined), the “Percent Effect” value is reported as 96.95%.
With N#CC1COCCN1S(=O)(=O)c1ccc(F)c(Br)c1 (centres undefined) the “Percent Effect” value was -8.72%.
For CC(=O)N1CCC2(CCCN(C(=O)CCN3CCCCC3)C2)C1 (centres undefined), the “Percent Effect” value was -26.8%.
For O=C(NCCOc1ncc(Cl)cc1Cl)c1cccnc1, the “Percent Effect” value was 0.5232%.
With CCSCCn1cc(-c2ncc[nH]2)nn1 the “Percent Effect” value was 7.304%.
Cc1ccccc1C(Nc1ncnc2c1CCNC2)c1ccccc1 (centres undefined) was tested, and the “Percent Effect” value was 93.65%.
With O=C(O)C(F)(F)F.c1ccc(-c2ccc3nc(C4CCN(CC5CC5)CC4)nn3c2)cc1 the “Percent Effect” value was 21.53%.
With Cc1ccc(-c2cc(CNc3ncnc4c3CCNCC4)no2)cc1 the “Percent Effect” value was 96.68%.
For O=C1CCN(C(=O)CCc2ccc(Cl)cc2Cl)CCN1, the “Percent Effect” value was 106.4%.
O=C(C1CC1)N1Cc2[nH]nc(COCc3cccnc3)c2C1.O=C(O)C(F)(F)F.O=C(O)C(F)(F)F was tested, and the “Percent Effect” value was 96.05%.
In the case of Cc1ncc2c(n1)CN(Cc1nc(-c3ccco3)oc1C)CC2, the “Percent Effect” value is reported as 105%.
In the case of NCC1Cc2cc(F)cc(-c3cnccn3)c2O1 (centres undefined), the “Percent Effect” value is reported as -7.505%.
With Cc1ccc(CNCC2Cn3nncc3CO2)s1 (centres undefined) the “Percent Effect” value was 98.39%.
Cc1cc(-c2nc(C3(NC(=O)OC(C)(C)C)CCC3)no2)on1 was tested, and the “Percent Effect” value was 26.17%.
With COCC1N(C(=O)N2CCOCC2)[C@H]2CC[C@]1(O)CC2 (some centres undefined) the “Percent Effect” value was 110.4%.
In the case of Cc1cn2c(n1)CCC(NC(=O)c1c[nH]c(C)n1)C2 (centres undefined), the “Percent Effect” value is reported as 3.74%.
With Cn1c(=O)ccn(CC(=O)Nc2cnccc2O)c1=O the “Percent Effect” value was -3.574%.
With COCCN(CCC#N)S(=O)(=O)c1ccc(F)cc1Cl the “Percent Effect” value was -17.33%.
With CCC(C)CNCC1(S(C)(=O)=O)CCOCC1 (centres undefined) the “Percent Effect” value was -24.39%.
For CCC1CN(C(=O)COc2ccc(C)nc2)CCO1 (centres undefined), the “Percent Effect” value was -3.761%.
O=C1CCCN1Cc1nnc2n1CCCN(C(=O)c1ccc[nH]1)C2 was tested, and the “Percent Effect” value was 114.8%.
For Cc1ccc(S(=O)(=O)N2CCN(C)C3(CCC(=O)N(C)CC3)C2)s1 (centres undefined), the “Percent Effect” value was 14.37%.
c1cncc(COCC2C[C@@H]3OCCN(Cc4cccnc4)[C@H]3C2)c1 (some centres undefined) was tested, and the “Percent Effect” value was 111.6%.
With Cc1nc(CCN(C)C(=O)CCNC(=O)c2ccccc2F)no1 the “Percent Effect” value was -9.414%.
For CNc1cc(N2CCCC2CNCc2ccc(Cl)o2)ncn1 (centres undefined), the “Percent Effect” value was 6.692%.
In the case of CN(Cc1cccnc1)C1CC2(CCN(c3ncc(F)cn3)CC2)C1.O=C(O)C(F)(F)F.O=C(O)C(F)(F)F, the “Percent Effect” value is reported as -6.301%.
In the case of Cc1cccc(CN2CCO[C@H]3[C@@H](OCc4ccncc4)CC[C@@H]32)n1.O=C(O)C(F)(F)F.O=C(O)C(F)(F)F.O=C(O)C(F)(F)F, the “Percent Effect” value is reported as 103.5%.
For Cc1nc(C(=O)N2CCN(C(=O)N(C)C)[C@@H]3CS(=O)(=O)C[C@@H]32)cs1, the “Percent Effect” value was -0.3934%.
With Cc1cnccc1NCCNC(=O)[C@H]1CNC[C@H](C(=O)N2CCCC2)C1 the “Percent Effect” value was 142%.
In the case of Cn1cccc1C(=O)NCc1cn2c(n1)CN(Cc1ccccn1)CC2.O=C(O)C(F)(F)F.O=C(O)C(F)(F)F, the “Percent Effect” value is reported as -5.455%.
For CN1CCN(c2ncnc3c2CCN(c2ncc(F)cn2)CC3)CC1.O=C(O)C(F)(F)F, the “Percent Effect” value was 6.683%.
For Cn1c(Cn2ccnc2)nnc1C1CCN(C(=O)c2ccncc2)CC1, the “Percent Effect” value was 74.15%.
With CCCN(C(=O)CN1CCN(CC(C)O)CC1)C1=CCCCC1 (centres undefined) the “Percent Effect” value was -2.912%.
With O=C(NCCOc1ccccc1)c1ccc2c(c1)C(=O)NC2=O the “Percent Effect” value was -4.876%.
With Cl.Cl.O=C(NCc1cncc2c1CCN(C1CCOCC1)C2)c1ccno1 the “Percent Effect” value was 114.6%.
For Cc1ccc(F)c(NS(=O)(=O)c2cc(C(=O)O)oc2C)c1, the “Percent Effect” value was 98.71%.
With Cc1nn(C)c(C)c1CC(=O)N1CCCC(n2ccnc2C)C1 (centres undefined) the “Percent Effect” value was 103.8%.
With O=C(c1ccno1)N1CCC2(CC(=O)N(c3ccc4c(c3)OCO4)C2)C1 (centres undefined) the “Percent Effect” value was -9.598%.
With O=c1n(CC2CCCCO2)nc(CC2CCNCC2)n1-c1ccccc1 (centres undefined) the “Percent Effect” value was 26.34%.
In the case of O=C(CN1CCC(c2cccc(F)c2)C1)NCC(F)(F)F (centres undefined), the “Percent Effect” value is reported as -23.91%.
With O=C(NCCc1cccnc1)N1CCCC1c1ccsc1 (centres undefined) the “Percent Effect” value was 4.878%.
With CN1CCN(CC2CC2)C(=O)C12CCN(C(=O)CC(F)(F)F)CC2.O=C(O)C(F)(F)F the “Percent Effect” value was 112.7%.
In the case of CN(C)C(=O)N1CCN(CCCOc2ccccc2)[C@H]2CS(=O)(=O)C[C@H]21, the “Percent Effect” value is reported as -34.84%.
In the case of CC(CNC(=O)N1CCNC(=O)CC1)Cc1cccs1 (centres undefined), the “Percent Effect” value is reported as 17.79%.
In the case of Cn1ccnc1C(=O)N1CCCC1c1ccc(C(=O)N2CCOCC2)s1 (centres undefined), the “Percent Effect” value is reported as -4.877%.
CCCS(=O)(=O)N1CCN(c2cc(-n3ccnc3)nc(C)n2)CC1 was tested, and the “Percent Effect” value was -9.543%.
With O=C(NCc1ccco1)[C@@H]1C[C@H]2OCC[C@H]2N(c2ncc(F)cn2)C1 the “Percent Effect” value was 12.25%.
